Results filed as inconclusive are left out. Calls of active or inactive are those of the source. Rule for the calls: active = hit-call score of the fitted dose curve at least 0.9, where 1 is the maximum; inconclusive = response in the unintended direction; inactive = score below 0.9.

The text below walks through data of PubChem BioAssay (EPA / NIEHS).

The target in this assay is human Thyroid Receptor alpha (THRa1), THRA (gene 7067) (UniProt P10827). Briefly: ATG_THRa1_TRANS: Attagene TRANS-FACTORIAL HepG2 Assay for human Thyroid Receptor alpha (THRa1) (AID 2283014). In a few lines: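 First, HepG2 cells receive multiple GAL4-UAS reporter units and the chimeric receptor. They are then dosed for 24 h, after which RNA is reverse-transcribed, amplified, labelled, HpaI-cut and sized by capillary electrophoresis; gain relative to DMSO is scored.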
Chain of human Thyroid Receptor alpha (THRa1), THRA (gene 7067) (P10827 whole entry, looked up, the tested form may be a part): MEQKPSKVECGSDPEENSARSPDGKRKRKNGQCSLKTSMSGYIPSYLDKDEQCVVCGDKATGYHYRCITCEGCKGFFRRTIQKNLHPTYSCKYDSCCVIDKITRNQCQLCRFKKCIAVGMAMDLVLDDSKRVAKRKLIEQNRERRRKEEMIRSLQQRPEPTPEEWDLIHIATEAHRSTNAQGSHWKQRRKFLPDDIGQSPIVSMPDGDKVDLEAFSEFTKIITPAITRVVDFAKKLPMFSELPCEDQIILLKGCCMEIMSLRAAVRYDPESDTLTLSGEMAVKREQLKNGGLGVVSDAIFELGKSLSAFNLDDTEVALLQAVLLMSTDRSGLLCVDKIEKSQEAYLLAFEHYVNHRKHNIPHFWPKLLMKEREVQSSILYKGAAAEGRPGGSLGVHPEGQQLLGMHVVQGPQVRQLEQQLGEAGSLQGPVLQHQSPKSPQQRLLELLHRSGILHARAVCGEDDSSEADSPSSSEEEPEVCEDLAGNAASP
With `COCC(=O)O`, the result was inactive. Turning to `CCCCOCC(C)O` (stereo not given), the call was inactive.

On to `O=C(Cl)c1ccc(C(=O)Cl)cc1`, for which the molecule was classed as inactive. In the case of `CC1(C)[C@@H]2CC[C@@]1(C)C(=O)C2` it was “inactive”; in that of `CC(=O)/C=C/C1C(C)=CCCC1(C)C` (stereo not given), “inactive”. For `C[Si](C)(C)N[Si](C)(C)C`, the result was inactive. As for `C=C[Si](OCCOC)(OCCOC)OCCOC`, the call was inactive. On to `Cc1c(Cl)cccc1Cl`, for which the result was inactive. In the case of `C=CCCCCCCCCOC(C)=O`, the result was inactive.

On to `CCOc1ccc(NC(N)=O)cc1`, for which the outcome was inactive. In the case of `CCCC(CC)c1ccccc1` (stereo not given), the call was inactive. Take `CC(=O)OC(C)c1ccccc1` (stereo not given): the outcome was inactive.

As for `CN1CCN(C)CC1`, the molecule was called inactive. As to `CCCCCOC(=O)CCCCC`, the outcome was inactive. Regarding `Cn1ccnc1`, the call was inactive. For the molecule `CCCCNS(=O)(=O)c1ccccc1`, the molecule was called inactive. Consider `O=C(Oc1ccccc1)c1ccccc1O`, for which the outcome was inactive. As for `C=CC(=O)OCCCCCCCCCC`, the entry is “inactive”; as for `Nc1ncnc2nc[nH]c12`, “inactive”; as for `CCN1CCCC1=O`, “inactive”.
